Binding signal data for 15 sequences are collected here from PMC11006913.

Some targets named below: HOXB6 (Homo sapiens, UniProt P17509 132-218, K202E); ALX3 (Homo sapiens, UniProt O95076 139-225, N203S); PITX2 (Homo sapiens, UniProt Q99697 72-157).
What all share (test): PBM; 200 nM protein, PBS
Conditions in all cases: dsDNA, one strand shown

The target in assay [1] is HOXB9 (Homo sapiens, UniProt P17482 171-250, T197M).
The target in assay [2] is HOXB9 (Homo sapiens, UniProt P17482 171-250).
Assay [3] deals with HOXD13 (Homo sapiens, UniProt P35453 263-343, T313R).
Assay [4] concerns the target HOXB9 (Homo sapiens, UniProt P17482 171-250, R186Q).
Assay [5] has as its target HOXD13 (Homo sapiens, UniProt P35453 263-343).
Assay [6] deals with HOXD13 (Homo sapiens, UniProt P35453 263-343, T313A).
Assay [7] has as its target NKX3-2 (Homo sapiens, UniProt P78367 192-278, P234S).
Assay [8] deals with NKX3-2 (Homo sapiens, UniProt P78367 192-278).
The target of assay [9] is HOXA2 (Homo sapiens, UniProt O43364 129-215, R185T).
Assay [10] addresses HOXA2 (Homo sapiens, UniProt O43364 129-215, R185K).
Assay [11] has as its target HOXA2 (Homo sapiens, UniProt O43364 129-215, Y150S).
Assay [12] addresses HOXA2 (Homo sapiens, UniProt O43364 129-215).
Assay [13] addresses ALX1 (Homo sapiens, UniProt Q15699 118-204, L144V).
The target of assay [14] is ALX1 (Homo sapiens, UniProt Q15699 118-204, L144R).
Assay [15] concerns the target ALX1 (Homo sapiens, UniProt Q15699 118-204).
In assay [16] the target is MSX2 (Homo sapiens, UniProt P35548 130-214, R199I).
Assay [17] addresses MSX2 (Homo sapiens, UniProt P35548 130-214).
Assay [18] deals with MSX2 (Homo sapiens, UniProt P35548 130-214, F161Y).
MSX2 (Homo sapiens, UniProt P35548 130-214, F161Y), sequence (P35548 130-214 F161Y): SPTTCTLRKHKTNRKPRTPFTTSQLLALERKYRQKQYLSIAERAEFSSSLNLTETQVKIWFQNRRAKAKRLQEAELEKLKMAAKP

HOXD13 (Homo sapiens, UniProt P35453 263-343, T313R), sequence (P35453 263-343 T313R): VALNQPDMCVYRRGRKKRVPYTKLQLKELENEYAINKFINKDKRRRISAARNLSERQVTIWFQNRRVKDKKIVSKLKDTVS
HOXB9 (Homo sapiens, UniProt P17482 171-250, T197M), sequence (P17482 171-250 T197M): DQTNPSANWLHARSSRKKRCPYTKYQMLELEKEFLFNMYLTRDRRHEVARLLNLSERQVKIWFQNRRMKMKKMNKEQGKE
HOXB9 (Homo sapiens, UniProt P17482 171-250, R186Q), sequence (P17482 171-250 R186Q): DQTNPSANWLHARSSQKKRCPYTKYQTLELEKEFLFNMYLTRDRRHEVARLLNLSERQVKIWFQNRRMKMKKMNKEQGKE
HOXB9 (Homo sapiens, UniProt P17482 171-250), sequence (P17482 171-250): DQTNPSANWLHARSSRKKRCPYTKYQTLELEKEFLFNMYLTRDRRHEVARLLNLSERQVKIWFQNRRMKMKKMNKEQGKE
HOXD13 (Homo sapiens, UniProt P35453 263-343, T313A), sequence (P35453 263-343 T313A): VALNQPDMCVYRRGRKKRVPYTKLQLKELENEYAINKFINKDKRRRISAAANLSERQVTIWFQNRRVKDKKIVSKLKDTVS
HOXA2 (Homo sapiens, UniProt O43364 129-215, Y150S), sequence (O43364 129-215 Y150S): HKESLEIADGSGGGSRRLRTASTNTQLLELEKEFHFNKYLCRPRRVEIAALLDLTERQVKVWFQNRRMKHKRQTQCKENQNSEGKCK
HOXA2 (Homo sapiens, UniProt O43364 129-215, R185T), sequence (O43364 129-215 R185T): as the sequence (O43364 129-215 Y150S) above, with S22Y, R57T counted along it
HOXD13 (Homo sapiens, UniProt P35453 263-343), sequence (P35453 263-343): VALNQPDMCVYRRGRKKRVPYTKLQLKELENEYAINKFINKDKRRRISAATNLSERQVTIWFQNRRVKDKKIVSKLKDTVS
HOXA2 (Homo sapiens, UniProt O43364 129-215, R185K), sequence (O43364 129-215 R185K): as the sequence (O43364 129-215 Y150S) above, with S22Y, R57K counted along it
HOXA2 (Homo sapiens, UniProt O43364 129-215), sequence (O43364 129-215): as the sequence (O43364 129-215 Y150S) above, with S22Y counted along it
HOXB6, sequence (P17509 132-218 K202E): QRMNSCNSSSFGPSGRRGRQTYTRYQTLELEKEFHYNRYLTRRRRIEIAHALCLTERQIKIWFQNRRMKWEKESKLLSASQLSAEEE
MSX2 (Homo sapiens, UniProt P35548 130-214), sequence (P35548 130-214): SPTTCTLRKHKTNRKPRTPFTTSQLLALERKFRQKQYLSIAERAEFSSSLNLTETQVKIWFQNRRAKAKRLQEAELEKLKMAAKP
NKX3-2 (Homo sapiens, UniProt P78367 192-278), sequence (P78367 192-278): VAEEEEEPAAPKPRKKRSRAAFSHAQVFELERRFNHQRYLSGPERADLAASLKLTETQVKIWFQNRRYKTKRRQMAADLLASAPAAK
ALX1 (Homo sapiens, UniProt Q15699 118-204), sequence (Q15699 118-204): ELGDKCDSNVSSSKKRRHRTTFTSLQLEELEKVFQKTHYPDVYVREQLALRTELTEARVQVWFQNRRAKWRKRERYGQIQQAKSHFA
ALX1 (Homo sapiens, UniProt Q15699 118-204, L144V), sequence (Q15699 118-204 L144V): as the sequence (Q15699 118-204) above, with L27V counted along it
MSX2 (Homo sapiens, UniProt P35548 130-214, R199I), sequence (P35548 130-214 R199I): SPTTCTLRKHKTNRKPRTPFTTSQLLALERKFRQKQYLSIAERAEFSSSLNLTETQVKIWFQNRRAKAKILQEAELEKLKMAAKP
ALX3, sequence (O95076 139-225 N203S): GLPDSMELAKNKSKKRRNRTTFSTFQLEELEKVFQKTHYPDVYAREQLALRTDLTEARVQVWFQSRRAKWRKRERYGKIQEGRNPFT
NKX3-2 (Homo sapiens, UniProt P78367 192-278, P234S), sequence (P78367 192-278 P234S): as the sequence (P78367 192-278) above, with P43S counted along it
ALX1 (Homo sapiens, UniProt Q15699 118-204, L144R), sequence (Q15699 118-204 L144R): as the sequence (Q15699 118-204) above, with L27R counted along it

ATAAATTG: the binding signal with HOXB9 [1] was 9.96 upbm affinity estimate (log intensity, higher = more binding, comparable within an allelic series); with HOXB6 it was 10 upbm affinity estimate (log intensity, higher = more binding, comparable within an allelic series); in the assay with ALX3 it was 8.68 upbm affinity estimate (log intensity, higher = more binding, comparable within an allelic series).

Consider TATAAATA, for which the binding signal with HOXB9 [1] was 9.81 upbm affinity estimate (log intensity, higher = more binding, comparable within an allelic series); in the assay with HOXB9 [2], 11.2 upbm affinity estimate (log intensity, higher = more binding, comparable within an allelic series); with HOXD13 [3] it was 10.8 upbm affinity estimate (log intensity, higher = more binding, comparable within an allelic series); in the assay with HOXB9 [4] it was 10.8 upbm affinity estimate (log intensity, higher = more binding, comparable within an allelic series).

GCAGGCCC: the binding signal was 8.19 upbm affinity estimate (log intensity, higher = more binding, comparable within an allelic series) in the assay with HOXB9 [1]; 8.31 upbm affinity estimate (log intensity, higher = more binding, comparable within an allelic series) in the assay with HOXB9 [2]; 9.4 upbm affinity estimate (log intensity, higher = more binding, comparable within an allelic series) with HOXD13 [3]; 7.9 upbm affinity estimate (log intensity, higher = more binding, comparable within an allelic series) in the assay with PITX2; 9.64 upbm affinity estimate (log intensity, higher = more binding, comparable within an allelic series) with HOXD13 [5]; 9.61 upbm affinity estimate (log intensity, higher = more binding, comparable within an allelic series) with HOXD13 [6]. In the assay with HOXB9 [4], the binding signal was 8.26 upbm affinity estimate (log intensity, higher = more binding, comparable within an allelic series).

Consider CTGCCGGC, for which the binding signal with HOXB9 [1] was 8.63 upbm affinity estimate (log intensity, higher = more binding, comparable within an allelic series); with HOXB9 [2], 8.65 upbm affinity estimate (log intensity, higher = more binding, comparable within an allelic series); with HOXD13 [3] it was 9.44 upbm affinity estimate (log intensity, higher = more binding, comparable within an allelic series); in the assay with HOXD13 [5], 9.54 upbm affinity estimate (log intensity, higher = more binding, comparable within an allelic series); with HOXD13 [6], 9.67 upbm affinity estimate (log intensity, higher = more binding, comparable within an allelic series); with HOXB9 [4], 8.68 upbm affinity estimate (log intensity, higher = more binding, comparable within an allelic series). Further, the binding signal in the assay with NKX3-2 [7] is 10.4 upbm affinity estimate (log intensity, higher = more binding, comparable within an allelic series); in the assay with NKX3-2 [8], 10.3 upbm affinity estimate (log intensity, higher = more binding, comparable within an allelic series).

Consider GAACCGGC, for which the binding signal with HOXB9 [1] was 8.52 upbm affinity estimate (log intensity, higher = more binding, comparable within an allelic series); with HOXA2 [9], 7.08 upbm affinity estimate (log intensity, higher = more binding, comparable within an allelic series); with HOXB9 [2], 8.43 upbm affinity estimate (log intensity, higher = more binding, comparable within an allelic series); with HOXA2 [10] it was 10.2 upbm affinity estimate (log intensity, higher = more binding, comparable within an allelic series); with HOXB9 [4] it was 8.48 upbm affinity estimate (log intensity, higher = more binding, comparable within an allelic series); with HOXA2 [11], 10.4 upbm affinity estimate (log intensity, higher = more binding, comparable within an allelic series). The binding signal with HOXA2 [12] is 7.09 upbm affinity estimate (log intensity, higher = more binding, comparable within an allelic series).

On to CGGCGCCA, for which the binding signal with HOXB9 [1] is 8.53 upbm affinity estimate (log intensity, higher = more binding, comparable within an allelic series); with HOXB9 [2], 8.36 upbm affinity estimate (log intensity, higher = more binding, comparable within an allelic series); in the assay with HOXB9 [4], 8.51 upbm affinity estimate (log intensity, higher = more binding, comparable within an allelic series).

Turning to CTTGGCGC, the binding signal in the assay with HOXB9 [1] was 8.47 upbm affinity estimate (log intensity, higher = more binding, comparable within an allelic series); with HOXB9 [2], 8.24 upbm affinity estimate (log intensity, higher = more binding, comparable within an allelic series); with PITX2, 7.94 upbm affinity estimate (log intensity, higher = more binding, comparable within an allelic series); with HOXB9 [4], 8.21 upbm affinity estimate (log intensity, higher = more binding, comparable within an allelic series).

For the sequence CTCGACCA, the binding signal with HOXB9 [1] is 8.44 upbm affinity estimate (log intensity, higher = more binding, comparable within an allelic series); with HOXB9 [2], 8.28 upbm affinity estimate (log intensity, higher = more binding, comparable within an allelic series); with ALX1 [13], 6.22 upbm affinity estimate (log intensity, higher = more binding, comparable within an allelic series); with ALX1 [14], 6.21 upbm affinity estimate (log intensity, higher = more binding, comparable within an allelic series); in the assay with HOXB9 [4], 8.38 upbm affinity estimate (log intensity, higher = more binding, comparable within an allelic series); with ALX1 [15], 6.22 upbm affinity estimate (log intensity, higher = more binding, comparable within an allelic series).

As to CTGGCGTC, the binding signal with HOXB9 [1] is 8.43 upbm affinity estimate (log intensity, higher = more binding, comparable within an allelic series); in the assay with HOXB9 [2] it was 8.27 upbm affinity estimate (log intensity, higher = more binding, comparable within an allelic series); in the assay with MSX2 [16], 9.45 upbm affinity estimate (log intensity, higher = more binding, comparable within an allelic series); with MSX2 [17], 9.51 upbm affinity estimate (log intensity, higher = more binding, comparable within an allelic series); with HOXB9 [4], 8.34 upbm affinity estimate (log intensity, higher = more binding, comparable within an allelic series); in the assay with MSX2 [18] it was 9.44 upbm affinity estimate (log intensity, higher = more binding, comparable within an allelic series).

Take CTCAGGCC: the binding signal is 8.41 upbm affinity estimate (log intensity, higher = more binding, comparable within an allelic series) in the assay with HOXB9 [1]; 7.06 upbm affinity estimate (log intensity, higher = more binding, comparable within an allelic series) in the assay with HOXA2 [9]; 8.36 upbm affinity estimate (log intensity, higher = more binding, comparable within an allelic series) with HOXB9 [2]; 10.3 upbm affinity estimate (log intensity, higher = more binding, comparable within an allelic series) in the assay with HOXA2 [10]; 8.4 upbm affinity estimate (log intensity, higher = more binding, comparable within an allelic series) with HOXB9 [4]; 10.4 upbm affinity estimate (log intensity, higher = more binding, comparable within an allelic series) in the assay with HOXA2 [11]. The binding signal with HOXA2 [12] was 7.06 upbm affinity estimate (log intensity, higher = more binding, comparable within an allelic series).

For the sequence AGACGCGG, the binding signal was 8.63 upbm affinity estimate (log intensity, higher = more binding, comparable within an allelic series) with HOXB9 [1]; 8.58 upbm affinity estimate (log intensity, higher = more binding, comparable within an allelic series) with HOXB9 [2]; 8.55 upbm affinity estimate (log intensity, higher = more binding, comparable within an allelic series) in the assay with HOXB9 [4].

Turning to CCAGACCG, the binding signal was 8.54 upbm affinity estimate (log intensity, higher = more binding, comparable within an allelic series) with HOXB9 [1]; 8.51 upbm affinity estimate (log intensity, higher = more binding, comparable within an allelic series) with HOXB9 [2]; 8.43 upbm affinity estimate (log intensity, higher = more binding, comparable within an allelic series) with HOXB9 [4].

CGAAGGAC: the binding signal was 8.68 upbm affinity estimate (log intensity, higher = more binding, comparable within an allelic series) with HOXB9 [1]; 8.57 upbm affinity estimate (log intensity, higher = more binding, comparable within an allelic series) with HOXB9 [2]; 8.58 upbm affinity estimate (log intensity, higher = more binding, comparable within an allelic series) with HOXB9 [4].

As for CCTATAAG, the binding signal in the assay with HOXB9 [1] was 9.17 upbm affinity estimate (log intensity, higher = more binding, comparable within an allelic series); with HOXB9 [2] it was 9.71 upbm affinity estimate (log intensity, higher = more binding, comparable within an allelic series).

For the sequence CCTGCGGC, the binding signal with HOXB9 [1] is 8.26 upbm affinity estimate (log intensity, higher = more binding, comparable within an allelic series); with HOXB9 [2] it was 8.14 upbm affinity estimate (log intensity, higher = more binding, comparable within an allelic series); in the assay with HOXB9 [4], 8.19 upbm affinity estimate (log intensity, higher = more binding, comparable within an allelic series).
